Only some compounds are listed: those with a hit (about 1.7% of all), similar ones and a draw of the others.
TrxR1 substrate – substrates of rat thioredoxin reductase 1; O89049; purified TrxR1 substrate turnover, NADPH consumption readout; Potency, µM (top dose mostly 114 µM); 0.01% of 390,000 active; further: nearly all actives have a fitted effect of over 50% in size
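Rat TrxR1, dispensed at 90 nM, was prereduced with 400 uM NADPH (final) for 5 min at ~22 deg C, then incubated with compound 15 min before 400 uM selenite. A first-read NADPH fluorescence drop versus no-compound background flagged substrates.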
rTrxR1 inhibitor – blocks rat thioredoxin reductase 1; O89049; 1% of 390,000 active; Potency, µM (highest dose often 114 µM), usual class: inhibitors; recombinant rTrxR1, NADPH fluorescence consumption, selenite substrate; further: nearly all actives have a fitted effect of over 65% in size
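Rat TrxR1 (90 nM in the dispensed reagent) was pre-reduced with 400 uM NADPH for 5 min at room temperature, then incubated with compound for 15 min. After 400 uM selenite was added, NADPH fluorescence (Ex 340/Em 450 nm) was followed for 8 min.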
mIDH1 inhibitor – inhibitors of human mutant IDH1 R132H; O75874; IDH1-R132H enzyme, NADPH consumption, diaphorase/resazurin fluorescence; Potency, µM (titrated, usually from 76.6 µM), usual class: inhibitors; 0.093% of 390,000 active; AID 602179; further: nearly all actives have a fitted effect of over 65% in size
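IDH1-R132H (0.5 ug/mL dispensed) in pH 7.5 Tris buffer was preincubated 30 min with compound, then given a substrate mix of 0.016 mM NADPH and 2 mM alpha-KG for 80 min at room temperature; remaining NADPH was read by diaphorase/resazurin fluorescence.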
Anesthetic bind – candidate novel general anesthetic via apoferritin binding. P02791. apoferritin/1-aminoanthracene competitive binding, fluorescence. Potency, µM (doses to about 77.5 µM), usual class: inhibitors. 0.074% of 350,000 active; further: nearly all actives have a fitted effect of over 20% in size
Target sequence (P02791 2-175 limits assumed): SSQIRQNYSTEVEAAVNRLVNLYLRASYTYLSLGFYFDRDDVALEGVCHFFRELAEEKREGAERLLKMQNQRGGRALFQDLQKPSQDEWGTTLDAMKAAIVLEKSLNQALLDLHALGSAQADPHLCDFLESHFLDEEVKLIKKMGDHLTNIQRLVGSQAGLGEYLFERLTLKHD
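Apoferritin-based anesthetic binding model; compound displacement of fluorescent 1-AMA measured as endpoint fluorescence after 10 minutes at room temperature, scaled to free-ligand and complex controls.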
12-LOX inh – ALOX12 (human) lipoxygenase inhibition | P18054 | purified 12hLO, xylenol orange hydroperoxide absorbance | Potency, µM (highest dose often 108 µM), actives largely listed as inhibitors | 1.1% of 580,000 active | AID 1671190
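Purified human 12hLO (150 nM final) in 25 mM Hepes, 0.01% Triton X-100, pH 7.0 was preincubated 15 min at room temperature with compound. Then 40 uM arachidonic acid was added, 30 min. Hydroperoxide was read by Fe-XO absorbance ratio 573/405 nm.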
GRP78 ERSR act – ER stress response induction in glioma; U87-MG GRP78 promoter luciferase reporter, 16 h; Potency, µM, usual class: activators; 0.02% of 420,000 active; AID 602332; further: series mostly up to about 76 µM; nearly all actives have a fitted effect of over 35% in size
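Stably transfected U87-MG glioma cells carrying a GRP78-based luciferase sensor; 16 h compound incubation. Luminescence end-point read 10 min after Bright-Glo addition at room temperature.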
A number is an active result; 0 = inactive; ? = inconclusive; - = not tested or not shown; [ ] = remark or other dose. The call rests on the fitted dose curve; in most records, active means well fitted curve in the direction sought with a large enough effect; inconclusive means small, poorly fitted or top-dose-only effect, or another doubt; inactive means no such curve, though single readings can be large; an effect the other way counts as inactive or inconclusive.

SMILES	TrxR1 substrate	rTrxR1 inhibitor	mIDH1 inhibitor	Anesthetic bind	12-LOX inh	GRP78 ERSR act
O=C(O)c1ccc(Nc2cc(Cl)c3nonc3c2[N+](=O)[O-])cc1	0	0.631µM	0	0	?	0
CCn1c(SCC(=O)Nc2sc3c(c2C#N)CCCC3)nnc1-c1ccco1	0	0	0	?	0	0
O=C1CCCCc2sc(Br)c([N+](=O)[O-])c2N1	0	10µM	0	0	0	0
CCOC(=O)C1C(=O)C=C(c2ccccc2)CC1c1ccccc1 (centres undefined)	0	0[2.29 µM]	0	-	0	0
CCCN1CNc2c(c(=O)[nH]c(=S)n2CCc2ccc(C)c(C)c2)C1	0	0	-	-	-	-
CCCN(CCC)CCCNC(=O)C1CCN(c2nc3ccc(CC)cc3s2)CC1	0[2.29 µM]	0	0	0	0	0
CC1CCCCC1NC(=S)NC(=O)c1cccs1 (centres undefined)	0	?	0	?	14µM	0
O=C(O)c1ccc(S(=O)(=O)N[C@H](Cc2ccccc2)C(=O)O)cc1	-	-	-	0	-	-
CCN1CCN(c2nc3ccccc3nc2NS(=O)(=O)c2cc(Cl)ccc2Cl)CC1	-	-	-	-	25µM	-
COc1ccc(C(C(=O)O)N2CCN(Cc3csc(C)n3)CC2)c(C)c1 (centres undefined)	-	-	-	-	22µM	-
C=CCC1(C(=O)O)CCCN(C(=O)c2cnn3c2CCCC3)C1 (centres undefined)	-	-	-	-	0	-
Cc1ccc(Cn2nc(C)c3cc(C(=O)N4CCN(CC(=O)N5CCOCC5)CC4)sc32)cc1	-	-	-	-	0	-
Cc1ccc(C(=O)c2cn(Cc3cccc(C)c3)c3nc(C)ccc3c2=O)cc1	0	0	0	?	0	0
COCCCNc1nc2ccccc2nc1NS(=O)(=O)c1cc(Cl)ccc1Cl	0	0	0	0	40µM	0
CC(C)(C)OC(=O)NCC12C=CC(O1)C1C(=O)N(Cc3ccccc3)C(=O)C12 (centres undefined)	0	?	0	0	0	0
Cc1c(Nc2cc(Cl)c3nonc3c2[N+](=O)[O-])c(=O)n(-c2ccccc2)n1C	0	0.631µM	0	0	?	0
CCn1ccc(C(=O)N2C[C@@H](COCC3CC3)[C@H](c3nc(C)no3)C2)n1	-	-	-	-	0	-
CCCCN(CCCC)C(=O)c1ccc(N)cc1	-	-	-	-	15.8µM	-
O=C1NN(c2cccc(Br)c2)C(=O)/C1=C\c1ccc(O)cc1	0	?	0	0	16µM	0
CC(C)c1ccc(C2C(C#N)=C(SCC(N)=O)NC3=C2C(=O)CCC3)cc1 (centres undefined)	-	-	-	-	44.7µM	-
OC(CCN1CC2CCC(CC2)C1)(Cc1ccccc1)c1ccco1 (centres undefined)	0	?	0	-	2.5µM	0
Cc1ccc(CN(C)C(=O)CCc2nc3sc4c(c3c(=O)[nH]2)CCCC4)o1	0	50µM	0	0	?	0
CC(C)c1cnc2c(c1SCc1cccc(F)c1)c(=O)n(C)c(=O)n2C	0	0	0	?	0	0
O=C(O)CN1C(=O)/C(=C\c2cc([N+](=O)[O-])ccc2OCc2ccccc2Cl)SC1=S	0	0	0	0	14.1µM	0
COc1cc(C)c(NC(=O)c2ccc3c(c2)NC(=O)CS3)cc1OC	-	-	-	-	20µM	-
SMILES	TrxR1 substrate	rTrxR1 inhibitor	mIDH1 inhibitor	Anesthetic bind	12-LOX inh	GRP78 ERSR act
O=S(=O)(c1ccc2nc(NC3CCCCC3)ccc2c1)N1CCCC1	-	-	-	-	11.2µM	-
CC(CNC(=O)Cc1ccc(NC(=O)N2CCSc3ncccc32)cc1)c1ccccc1 (centres undefined)	0	0	0	0	?	0
C=CCNC(=O)N[C@H]1CO[C@H]2[C@@H]1OC[C@@H]2Nc1nccc(C2CCCC2)n1	-	-	-	-	0	-
O=C(COC(=O)c1ccc([N+](=O)[O-])o1)Nc1ccc2c(c1)OC(F)(F)O2	-	-	0	-	0	0
Nc1ccc(Nc2ccccc2)c(Cl)c1	0[11.4 µM]	?	0	7.9µM	0	0
O=C(c1cc(-c2ccccc2F)cc2c1OCCN2Cc1cccnc1)N1CC(O)C1	-	-	-	-	0	-
COCCn1cc2c3c(cccc31)CN(C(=O)Cc1ccccc1C)CC2	-	-	-	-	0	-
Brc1ccc(Nc2c3c(nc4nncn24)CCC3)cc1	0	22µM	-	0	0	-
O=S(=O)(c1ccc2nc(Nc3ccc(F)cc3)ccc2c1)N1CCCC1	0	0	0	0	0	0
CCc1oc(C(=O)O)cc1COC	0	0	0	0	0	0
COc1cc(/C=C(/C(=O)c2cccs2)c2nc3ccccc3[nH]2)cc(OC)c1O	0	56µM	0	0	?	0
